Here are results for 18 compounds from PubChem BioAssay (EPA / NIEHS).

Results filed as inconclusive are left out. Activity calls are given as the source filed them. The calls were made as follows: active = hit-call score of the fitted dose curve at least 0.9, where 1 is the maximum; inconclusive = response in the unintended direction; inactive = score below 0.9.

human Peripheral-type Benzodiazepine Receptor (PBR), TSPO (gene 706), sequence (P30536 whole entry, looked up): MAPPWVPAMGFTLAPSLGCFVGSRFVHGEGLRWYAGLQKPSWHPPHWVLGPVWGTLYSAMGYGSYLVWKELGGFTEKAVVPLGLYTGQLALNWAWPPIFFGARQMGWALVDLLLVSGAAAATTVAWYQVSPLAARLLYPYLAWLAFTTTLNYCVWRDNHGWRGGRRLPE

This assay has as its target human Peripheral-type Benzodiazepine Receptor (PBR), TSPO (gene 706) (UniProt P30536). The assay can be described thus: NVS_MP_hPBR: NovaScreen (NVS) Membrane Protein Assay for human Peripheral-type Benzodiazepine Receptor (PBR) (AID 2283331).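 Also: hits reduce radioligand binding relative to DMSO baseline.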 The essentials: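 Using human colon-derived membranes, this one-endpoint binding test reads radioligand loss by scintillation after 1 h. Screening started at 25 uM in duplicate, with positive and negative controls on every plate, and actives moved to dose series.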
`COCC(C)N(C(=O)CCl)c1c(C)csc1C` (stereo not drawn): the AC50 was 9.66 µM (active).
`CN=C=S`: the result was inactive.
Regarding `CC(C)Oc1cccc(NC(=O)c2ccccc2C(F)(F)F)c1`, the AC50 is 0.824 µM (active).
With `CCN(CC)c1nc(C)cc(OP(=S)(OC)OC)n1`, the AC50 is 14 µM (active).
On to `Cc1nc(N(C)C)nc(OC(=O)N(C)C)c1C`, for which the AC50 was 12.1 µM (active).
As to `OC(c1ccc(Cl)cc1)(c1ccc(Cl)cc1)C(Cl)(Cl)Cl`, the compound was classed as inactive.
Regarding `CCOP(=S)(OCC)Oc1nc(Cl)n(C(C)C)n1`, the compound was classed as inactive.
Take `CCOP(=O)(OCC)Oc1nc(Cl)c(Cl)cc1Cl`: the AC50 is 4.32 µM (active).
Same read-out and setting: the figure for `CC(C)NC(=O)N1CC(=O)N(c2cc(Cl)cc(Cl)c2)C1=O` is 8.8 µM (active); for `COP(=S)(OC)Oc1ccc([N+](=O)[O-])c(C)c1` it is 25 µM (active).
Regarding `CCCCC(O)(Cn1cncn1)c1ccc(Cl)cc1Cl` (stereo not drawn), the result was inactive.
On the same count and under the same terms, the entry for `CC(C)=CC1C(C(=O)OCc2coc(Cc3ccccc3)c2)C1(C)C` (stereo not drawn) is “inactive”.
Consider `CCNP(=S)(OC)O/C(C)=C/C(=O)OC(C)C` (stereo not drawn), for which the AC50 was 17.5 µM (active).
Regarding `Clc1nc(Cl)nc(Nc2ccccc2Cl)n1`, the AC50 is 14.9 µM (active).
Still for that read-out and setting: the figure for `COc1ccc(-c2ccccc2)cc1NNC(=O)OC(C)C` is 0.149 µM (active).
Take `COCC(=O)N(c1c(C)cccc1C)C(C)C(=O)OC` (stereo not drawn): the compound was called inactive.
Still for that read-out and setting: to `Cc1c(COC(=O)[C@@H]2[C@H](/C=C(\Cl)C(F)(F)F)C2(C)C)cccc1-c1ccccc1` belongs “inactive”.
For the compound `COC(=O)N(C(=O)N1CO[C@@]2(C(=O)OC)Cc3cc(Cl)ccc3C2=N1)c1ccc(OC(F)(F)F)cc1`, the AC50 was 0.292 µM (active).
